A short description of assay [1]: qHTS for Inhibitors of the Functional Ribonucleoprotein Complex (vRNP) of Lassa (LASV) Arenavirus: LASV Primary Screen - GLuc reporter signal (AID 1347082; calls by dose curve; tested in HEK293 reporter line; note: nearly all actives have a fitted effect of over 60% in size; note: potency is the fitted concentration of half-maximal effect; for activity change, negative = inhibition: % is set by controls: 0 for no effect and ±100 for the full control effect). The conditions noted are these: LASV minigenome vRNP, Gaussia luciferase reporter; series mostly up to 57.5 µM.
Assay [2] has as its target Nucleoprotein (Lymphocytic choriomeningitis virus (strain Armstrong)) (UniProt P09992). The assay can be described thus: qHTS for Inhibitors of the Functional Ribonucleoprotein Complex (vRNP) of Lymphocytic Choriomeningitis Arenaviruses (LCMV): LCMV Primary Screen - GLuc reporter signal (AID 1347086). Note: % is set by controls: 0 for no effect and ±100 for the full control effect; nearly all actives have a fitted effect of over 70% in size. The conditions noted are these: LCMV minigenome vRNP cell assay, Gaussia luciferase reporter; series mostly up to 57.5 µM. A general note: Quantitative high-throughput screening tests each substance at several concentrations.

A short description of assay [3]: Cytotoxicity counterscreen for inhibitors of SARS-CoV-2 cell entry (AID 1645845). Note: nearly all actives have a fitted effect of over 50% in size. Particulars: cell viability (SARS-CoV-2 entry assay cells); series mostly up to 57.1 µM. The procedure, abridged:
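ATP-content luminescence (ATPLite 1step, 15 min RT) read after 48 h compound exposure of Expi293F cells stably expressing human ACE2; normalized to cells-only wells and media-only wells.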

The nature of assay [4]: Primary qHTS to identify inhibitors of SARS-CoV-2 cell entry (AID 1645846). Note: nearly all actives have a fitted effect of over 45% in size. Note: potency is the fitted concentration of half-maximal effect. The conditions noted are these: SARS-CoV-2 pseudovirus cell entry assay, luminescence; activity change, negative = inhibition: at 57.1 µM (top of the series) unless noted; series mostly up to 57.1 µM. The procedure, abridged: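 Data are normalized to wells receiving SARS-CoV-2-S pseudoparticles and those given bald particles. Entry signal was luciferase luminescence in stable hACE2 Expi293F cells, 48 hr post-infection, after 1 hr compound pretreatment.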

Assay [5] is described as follows: Confirmatory qHTS for VERO E6 Cytotoxicity Assay: Counterscreen for SARS-CoV-2 CPE Assay (AID 1508605). Note: % is set by controls: 0 for no effect and ±100 for the full control effect; nearly all actives have a fitted effect of over 60% in size. The conditions noted are these: cell viability luminescence; series mostly up to 20 µM.
The nature of assay [6]: Confirmatory qHTS to identify inhibitors of SARS-CoV-2 cell entry (AID 1645844). Note: potency is the fitted concentration of half-maximal effect; nearly all actives have a fitted effect of over 45% in size. Particulars: SARS-CoV-2 pseudotyped particle cell entry, luciferase; series mostly up to 57.2 µM. Summed up: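 Luminescence entry read-out after 48 h: spike-pseudotyped MLV particles (Wuhan-Hu-1, 19-aa C-terminal truncation) added to compound-pretreated (1 h) HEK293-ACE2 cells; Data were normalised to bald PP and spike PP wells.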

Assay [7] is described as follows: Inducers of the Endoplasmic Reticulum Stress Response (ERSR) in human glioma: Validation (AID 504836; active = well fitted curve in the direction sought with a large enough effect; an effect the other way counts as inactive or inconclusive; note: 0% is about no effect). The conditions noted are these: human glioma cells, ER stress response reporter; series mostly up to 38.3 µM. Summed up:
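ERSR induction read as luciferase luminescence (Bright-Glo, 10 min at room temperature) in stably transfected human U87-MG glioma cells exposed to compounds for 16 h, using GRP78 as sensor.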

Assay [8] addresses Alpha-galactosidase (Coffea arabica) (UniProt Q42656). The assay is described as follows: Counterscreen for Glucocerebrosidase Inhibitors: qHTS Assay for Coffee Bean alpha-Galactosidase at pH 4.5 (AID 957; active = well fitted curve in the direction sought with a large enough effect; an effect the other way counts as inactive or inconclusive;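 note: plate controls were enzyme alone for no effect and no enzyme for full effect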). Particulars: purified coffee bean alpha-galactosidase, fluorogenic substrate; series mostly up to 76.9 µM. The procedure, abridged:
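Quantitative HTS of compounds (0.7 nM to 77 uM) against coffee bean alpha-galactosidase at pH 4.5, measuring 4-methylumbelliferone fluorescence released from 80 uM substrate.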
For orientation: A counterscreen serves to expose hits that act by an unwanted route or on another target.

The target is the same in assay [9]. The assay is described as follows: Counterscreen for Glucocerebrosidase Inhibitors: qHTS Assay for Coffee Bean alpha-Galactosidase at pH 5.9 (AID 998; active = well fitted curve in the direction sought with a large enough effect; an effect the other way counts as inactive or inconclusive;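 note: plate controls were uninhibited enzyme for no effect and no-enzyme basal signal for full effect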). The conditions noted are these: coffee bean alpha-galactosidase enzyme assay; series mostly up to 76.9 µM. Summed up:
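Fluorogenic 4-MU substrate hydrolysis, 80 uM substrate and 2 nM coffee bean alpha-galactosidase, pH 5.9 citrate buffer, 20 min at room temperature, then NaOH/glycine stop. Titration 0.7 nM–77 uM, normalized to no-enzyme and enzyme controls, AC50 via Hill equation.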

A short description of assay [10]: Validation screen for inhibitors of Lassa infection (AID 463096). Note: % is set by controls: 0 for no effect and ±100 for the full control effect. The conditions noted are these: Lassa virus infection, cell-based; series mostly up to 46.1 µM.
A short description of assay [11]: Primary qHTS for Huh7 cytotoxicity: counterscreen for inhibitors of MERS-S pseudotyped particle cell entry (AID 1479147). Particulars: cell viability read-out; series mostly up to 57.1 µM.
Assay [12] can be described thus: Primary qHTS for inhibitors of MERS-S pseudo-typed particle cell entry (AID 1479149). Note: nearly all actives have a fitted effect of over 60% in size. The conditions noted are these: MERS-S pseudotyped particle entry, luciferase; series mostly up to 57.1 µM.
Assay [13] can be described thus: Primary qHTS for Vero E6 cytotoxicity: counterscreen for inhibitors of SARS-S pseudo-typed particle cell entry (AID 1479150). Particulars: cell viability; series mostly up to 57.1 µM.
The nature of assay [14]: Primary qHTS for inhibitors of SARS-S pseudo-typed particle cell entry (AID 1479145). For activity change, negative = inhibition: % is set by controls: 0 for no effect and ±100 for the full control effect. Note: nearly all actives have a fitted effect of over 45% in size. The conditions noted are these: SARS-S pseudotyped particle cell entry, luciferase reporter; series mostly up to 57.1 µM.
Assay [15] is described as follows: qHTS Assay for Lipid Storage Modulators (AID 1519). For activity change, negative = inhibition: % is set by controls: 0 for no effect and ±100 for the full control effect. Particulars: Drosophila S3 cells, BODIPY lipid droplet/cell ratio, laser cytometry, cells loaded with oleic acid. The procedure, abridged: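 Cells seeded at 5,000 per well were treated with compounds over a concentration series and loaded with oleic acid (400 uM, as added). Lipid droplet fluorescence (488 nm excitation, 500-530 nm channel) was read by laser-scanning cytometry and normalized to 20 uM Triacsin C.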

Assay [16] can be described thus: qHTS profiling of the MIPE4 collection as inhibitors of Plasmodium falciparum (3D7) proliferation (AID 743344; call rule not given here;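 note: scaled between DMSO vehicle wells and 0.29 µM artemisinin as full inhibition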). The conditions noted are these: P. falciparum 3D7 in erythrocytes, SYBR Green DNA fluorescence, 72 h; at 28.5 µM (top of the series) unless noted. The procedure, abridged: (§1)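 Parasite DNA was quantified by SYBR Green I fluorescence (ex 485, em 535 nm) after overnight lysis in saponin/Triton buffer at room temperature. Cultures at 0.3% parasitemia and 2.5% hematocrit were first exposed to compound for 72 h at 37 C; signals were normalised to artemisinin (0.29 uM) and vehicle wells.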

Assay [17] is described as follows: qHTS profiling of the MIPE4 collection as inhibitors of Plasmodium falciparum (DD2) proliferation (AID 743345; call rule not given here). The conditions noted are these: P. falciparum Dd2 in erythrocytes, SYBR Green DNA, 72 h; at 28.5 µM (top of the series) unless noted. Summed up:
as §1

The nature of assay [18]: qHTS profiling of the MIPE4 collection as inhibitors of Plasmodium falciparum (DD2) proliferation (Rep 2) (AID 743346; call rule not given here). Particulars: P. falciparum Dd2 in erythrocytes, SYBR Green DNA, 72 h; at 28.5 µM (top of the series) unless noted. Summed up: as §1

Each structure is given as a SMILES string. Values joined by “and” are separate entries in the source; they are usually repeats but may differ in a detail not shown here. Identical values can stand only once. Inconclusive results are not listed. Active and inactive are the calls of the source. Unless noted, calls come from the whole dose curve.

Chain of Nucleoprotein (Lymphocytic choriomeningitis virus (strain Armstrong)) (P09992 whole entry, looked up): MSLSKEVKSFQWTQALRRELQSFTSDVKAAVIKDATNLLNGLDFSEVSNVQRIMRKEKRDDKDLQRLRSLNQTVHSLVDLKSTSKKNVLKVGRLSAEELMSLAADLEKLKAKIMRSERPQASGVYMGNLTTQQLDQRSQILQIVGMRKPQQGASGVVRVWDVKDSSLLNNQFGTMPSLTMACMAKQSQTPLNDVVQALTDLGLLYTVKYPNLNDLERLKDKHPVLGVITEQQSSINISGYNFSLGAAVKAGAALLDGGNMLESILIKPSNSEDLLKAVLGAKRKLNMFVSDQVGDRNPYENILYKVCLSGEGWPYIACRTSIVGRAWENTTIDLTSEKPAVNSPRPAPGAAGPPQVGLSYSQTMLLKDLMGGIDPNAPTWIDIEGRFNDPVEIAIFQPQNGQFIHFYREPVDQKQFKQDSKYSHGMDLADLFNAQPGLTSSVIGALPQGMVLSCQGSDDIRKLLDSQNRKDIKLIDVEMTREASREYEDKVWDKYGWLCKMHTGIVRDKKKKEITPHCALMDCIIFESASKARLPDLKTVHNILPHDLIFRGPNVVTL
Chain of Alpha-galactosidase (Coffea arabica) (Q42656 whole entry, looked up): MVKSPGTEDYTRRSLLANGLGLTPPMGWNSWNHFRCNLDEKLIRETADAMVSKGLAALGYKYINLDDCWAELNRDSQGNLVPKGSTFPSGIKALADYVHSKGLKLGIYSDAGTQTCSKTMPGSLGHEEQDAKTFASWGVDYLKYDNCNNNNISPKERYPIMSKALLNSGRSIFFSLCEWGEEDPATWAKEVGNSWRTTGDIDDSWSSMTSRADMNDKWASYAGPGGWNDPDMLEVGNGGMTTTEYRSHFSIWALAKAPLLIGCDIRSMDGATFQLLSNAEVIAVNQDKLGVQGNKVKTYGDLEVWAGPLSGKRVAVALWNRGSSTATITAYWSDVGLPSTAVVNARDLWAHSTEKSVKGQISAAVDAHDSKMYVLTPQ

For the compound `CNC(=O)[C@H](Cc1ccccc1)NC(=O)[C@H](CC(C)C)[C@H](CSc1cccs1)C(=O)NO`, the Potency entry in assay [1], in assay [2] and in assay [3] was “inactive” each time. In assay [4], the activity change, negative = inhibition was -35.2%.
Turning to `CN[C@@H](C)[C@H]1[C@H](O)C[C@@]2(C)[C@@H]3CC[C@H]4C(C)(C)[C@@H](NC)CC[C@@]45C[C@@]35CC[C@]12C`, the Potency result in [1], in assay [2] and in assay [5] was “inactive” in each case. In addition, the outcome in assay [3] is “inactive [at 11.3 µM]”.
Turning to `CC(=O)O[C@@]12CO[C@@H]1C[C@H](O)[C@@]1(C)C(=O)[C@H](O)C3=C(C)[C@@H](OC(=O)[C@H](O)[C@@H](NC(=O)c4ccccc4)c4ccccc4)C[C@@](O)([C@@H](OC(=O)c4ccccc4)C12)C3(C)C` (some centres undefined), the Potency entry in [1] and in assay [2] was “inactive” throughout.
On to `CN1CCCN(C(=O)c2cccc(-c3ccc(C=C4C(=O)Nc5ccc(Cl)cc54)o3)c2)CC1`, for which the Potency entry in assay [1] and in [2] was “inactive” each time.
Regarding `O=C(NC1CC1)c1cccc(-c2ccc3c(NC(=O)C4CC4)n[nH]c3c2)c1`, in [1], the Potency result was “inactive”. Further, the figures for the Potency in assay [6] and in [4] were 17.1 µM (active) and 7.94 µM (active), respectively.
Take `COc1cc(C)c(Sc2cnc(NC(=O)c3ccc(CNC(C)C(C)C)cc3)s2)cc1C(=O)N1CCN(C(C)=O)CC1` (centres undefined): the Potency in assay [1] was 24.3 µM (active); in [6], 9.61 µM (active). The activity change, negative = inhibition in assay [4] is -95.3%.
On to `CCC(C)SSc1ncc[nH]1` (centres undefined), for which the Potency entry in assay [1] and in assay [2] was “inactive” throughout.
For `Nc1ncnc2nc(-c3ccc(N4CCOCC4)nc3)cc(-c3cccc(Br)c3)c12`, the result in assay [7] was inactive. In addition, the Potency entry in [1], in assay [2] and in assay [3] was “inactive” in each case. The activity change, negative = inhibition in [4] was -21.9%.
Consider `Cc1ccc(/C=N/NC(=O)c2ccccc2Oc2ccccc2)o1`, for which the Potency entry in [1], in assay [2], in assay [3] and in [4] was “inactive” in each case.
As to `C[C@@H](N)c1ccc(C(=O)Nc2ccnc3[nH]ccc23)cc1`, the Potency result in [1] and in assay [2] was “inactive” in each case. In addition, the activity change, negative = inhibition in assay [4] was -95.9%.
Take `C=C1C([C@@]2(C)C(OC(C)=O)CC(=O)O[C@@](C)(COC(C)=O)C2CC(=O)OC)C(OC=O)C(OC(=O)C(O)C(C)CC)[C@]2(C)C(c3ccoc3)CC(=O)C12O` (some centres undefined): the Potency entry in [1] and in assay [2] was “inactive” throughout.
As to `O=C1NC(=O)C(c2ccccc2[N+](=O)[O-])=C1Nc1ccc(O)c(Cl)c1`, the result in [8], in [9] and in assay [7] was inactive. The Potency entry in assay [10], in assay [1], in assay [2] and in assay [3] was “inactive” each time.
As to `CC(=O)O[C@H]1C(=O)[C@@]2(C)C([C@H](OC(=O)c3ccccc3)[C@]3(O)C[C@H](OC(=O)[C@H](O)[C@@H](NC(=O)c4ccccc4)c4ccccc4)C(C)=C1C3(C)C)[C@]1(OC(C)=O)CO[C@@H]1C[C@@H]2O` (some centres undefined), the Potency entry in assay [10], in [1], in assay [2], in assay [12] and in assay [3] was “inactive” throughout. Further, the outcome in assay [7], in assay [11] and in assay [13] was inactive. Further, the Potency in assay [6] was 0.0429 µM (active). Further, the activity change, negative = inhibition in assay [4] is -37.1% and -87.7%.
As for `NC(=O)c1cnc(-c2ccc(C3(N)CCC3)cc2)c(-c2ccccc2)c1`, the Potency result in [1], in assay [2] and in [3] was “inactive” each time.
With `O=C(O)c1c(Cl)c(Cl)c(Cl)c(Cl)c1-c1c2cc(I)c(=O)c(I)c-2oc2c(I)c(O)c(I)cc12`, the Potency entry in assay [1], in assay [14], in assay [12] and in assay [3] was “inactive” in each case. Further, in assay [11], the outcome was inactive.
As for `Cn1cnc(=N)c2[nH]cnc21`, the Potency entry in assay [1], in [2] and in assay [3] was “inactive” in each case. Besides, the activity change, negative = inhibition in [4] was -0.211% [at 114 µM].
Take `CC(C)(C)c1nc(-c2cccc(NS(=O)(=O)c3c(F)cccc3F)c2F)c(-c2ccnc(N)n2)s1`: the Potency entry in assay [1], in [2], in assay [14] and in assay [3] was “inactive” throughout. Further, the outcome in assay [11] and in [13] was inactive. Also, the Potency in [4] is 28.2 µM (active).
Take `CC(C(=O)O)c1ccc(-c2ccccc2)c(F)c1` (centres undefined): the values for the activity change, negative = inhibition in assay [15] (at 57.5 µM (top of the series)) and in [4] were 7.18% (inactive) and -16.8%, respectively. For the same compound, the max response in assay [15] (measured here: cell count channel max response) was 15.4%; in [15] (measured here: lipid channel max response), 28.2%. The parasite growth, % of DMSO control in assay [16] came out at 86.5%. The compound further displayed a parasite growth remaining, % of DMSO control (lower = more inhibition) in assay [17] of 95.5%. For the same compound, the parasite growth, % of control (lower = inhibition) in assay [18] stood at 114%. Moreover, the Potency result in [1], in assay [14], in assay [12], in assay [3] and in [4] was “inactive” each time. Further, the result in assay [11] and in assay [13] was inactive.

The values above are taken from PubChem BioAssay (NCATS).
